From PubChem BioAssay (EPA / NIEHS)
Results filed as inconclusive are left out. The source made the active and inactive calls. The calls were made as follows, unless noted: active = hit-call score of the fitted dose curve at least 0.9, where 1 is the maximum; inconclusive = response in the unintended direction; inactive = score below 0.9.

Columns and labels:
[1] = Tanguay_ZF_120hpf_BRAI_legacy: (Legacy) Oregon State University Tanguay Lab 120 Hour Post-fertilization zebrafish Assay for Brain Malformation (AID 2283641)
Procedure, shortened: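 Static exposure of staged wild-type embryos until 120 hpf, kept at 28C with light excluded and final DMSO of 0.64% (vol/vol). Presence or absence of brain malformation was noted under brightfield; mortality precluded scoring.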

[2] = Tanguay_ZF_120hpf_SOMI_legacy: (Legacy) Oregon State University Tanguay Lab 120 Hour Post-fertilization zebrafish Assay for Somite Malformation (AID 2283647)
Procedure, shortened: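 Somitogenesis defects are recorded as binary calls in whole larvae at 120 hpf after continuous static chemical exposure starting at 6 hpf in dechorionated 5D embryos. DMSO serves as negative control and baseline.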

[3] = Tanguay_ZF_120hpf_PFIN_legacy: (Legacy) Oregon State University Tanguay Lab 120 Hour Post-fertilization zebrafish Assay for Pectoral Fin Malformation (AID 2283648);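 also: each larva judged yes or no for fin defect by brightfield with dead larvae skipped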
Procedure, shortened: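 Pectoral fin malformation was recorded as a binary endpoint at 120 hpf in wild-type Tropical 5D larvae, which had been dechorionated and exposed statically from 6 hpf at 28C in 0.64% DMSO. Dead embryos were excluded.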

[4] = Tanguay_ZF_120hpf_CFIN_legacy: (Legacy) Oregon State University Tanguay Lab 120 Hour Post-fertilization zebrafish Assay for Caudal Fin Malformation (AID 2283649)
Procedure, shortened: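 Single dechorionated 5D wild-type embryos are dosed at 6 hpf (final DMSO 0.64%) and held statically at 28C. Caudal fin malformation is recorded as present or absent at 120 hpf under brightfield, excluding dead embryos.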

[5] = Tanguay_ZF_120hpf_CIRC_legacy: (Legacy) Oregon State University Tanguay Lab 120 Hour Post-fertilization zebrafish Assay for Circulatory Malformation (AID 2283651)
Procedure, shortened: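 Binary circulatory-malformation call at 120 hpf via brightfield imaging, relative to DMSO controls. Embryos (5D strain, chorion removed) received static, light-shielded exposure at 28C.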

[6] = Tanguay_ZF_120hpf_SWIM_legacy: (Legacy) Oregon State University Tanguay Lab 120 Hour Post-fertilization zebrafish Assay for Swim Bladder Malformation (AID 2283654);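 also: swim bladder malformation in each larva scored yes or no under brightfield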
Procedure, shortened: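 Scoring is binary for swim bladder defects at 120 hpf, by brightfield inspection of zebrafish larvae. Embryos were exposed singly from 6 hpf after pronase dechorionation, at 28C with 0.64% DMSO; mortality excluded scoring.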

[7] = Tanguay_ZF_120hpf_TRUN_legacy: (Legacy) Oregon State University Tanguay Lab 120 Hour Post-fertilization zebrafish Assay for Truncated Body (AID 2283655)
Procedure, shortened: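 Single dechorionated zebrafish embryos received test chemical from 6 hpf in 0.64% DMSO, kept at 28C. At 120 hpf, brightfield inspection noted any truncated body.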

[8] = Tanguay_ZF_120hpf_PIG_legacy: (Legacy) Oregon State University Tanguay Lab 120 Hour Post-fertilization zebrafish Assay for Pigmentation Malformation (AID 2283650)
Procedure, shortened: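 Pigment malformation recorded as a binary call at 120 hpf in zebrafish (Tropical 5D) exposed singly from 6 hpf after pronase dechorionation. Static, sealed, 28C exposure, 0.64% DMSO; mortality excludes scoring; positive-direction fit against DMSO.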

[9] = read-out: kallikrein-3 (KLK3), KLK3 (gene 354); experiment: LTEA_HepaRG_KLK3: Life Technologies and Expression Analysis (LTEA) Assay for kallikrein-3 (KLK3) using HepaRG (AID 2283652; active = hit-call score of the fitted dose curve at least 0.9, where 1 is the maximum; inactive = score below 0.9); conditions: mRNA level, 48 h; actives raise or lower the signal
Protocol: (§1) LTEA_HepaRG is a cell based, multiplexed-readout assay that uses HepaRG, a human liver cell line, with measurements taken at 48 hours after chemical dosing on a 96-well plate.LTEA_HepaRG_KLK3 is one of 102 assay component(s) measured in the LTEA HepaRG cell culture assay. It is a marker of Cellular remodeling.Data from the assay component LTEA_HepaRG_KLK3 was analyzed into 1 endpoint. This assay endpoint, LTEA_HepaRG_KLK3, was analyzed with bidirectional fitting relative to DMSO as the negative control and baseline of activity. Using a type of inducible reporter, measures of mRNA induction for gain or loss-of-signal activity can be used to understand regulation of transcription factor activity. To generalize the intended target to other relatable targets, this assay endpoint is annotated to the protease intended target family, where the subfamily is Cellular remodeling.
(§2) A total of 1060 chemcials from the ToxCast library were tested in eight-point concentration-response experiments. Cell culture and cytotoxicity assays were conducted at Thermo Fisher Scientific's Custom Services facility (Madison, WI). A single lot of human HepaRG cells (Thermo Fisher Scientific, Frederick, MD) was used for the cell culture experiments. 96-well format collagen type I coated plates of human HepaRG cells were prepared using established methods. Briefly, cryopreserved HepaRG cells were thawed, plated at a density of approximately 100,000 cells/well in HepaRG Thaw, Plate, and General Purpose media (HPRG770, Thermo Fisher Scientific), and incubated for 48 hours. 0.5% DMSO was selected as vehicle control to balance the requisite need of DMSO in HepaRG cultures to maintain differentiation (for example, baseline metabolism, proportions of hepatocytes vs. cholangiocytes), while enabling further hepatic receptor pathway activation (for example, PXR and CAR) in response to chemical exposure. 48 hours after plating, the culture medium was replaced with HepaRG Serum-Free Incudtion Media. Cells were exposed to each test chemical in duplicate and maintained in CO2 incubators for another 48 hours. Chemical plates were thawed to room temperature and 200x concentrations of treatment groups were prepared. 8-point conentration-reponse curves were made with the highest exposure at 100 uM, followed by half-log dilutions, all in 0.5% DMSO. Each test plate contained variouse controls, induction positive controls (1mM phenobarbital), cytotoxicity positive controls ([…] aflatoxin B1), vehicle controls (0.5% DMSO), and total lysis controls (0.5% DMSO). Cell morphology images were taken using an Essen IncuCyte FLR automated microscope, with six 96-well plates imaged in about 24 minutes. Images were captured and exported and JPEG files. Spent culture media was transfered to black-well plates for the LDH assay, and remaining media was sorted at -80 C for later use. Cells were treated with RLT buffer and frozen until shipped for gene expression analysis. Total RNA was isolated from the cell suspension in 75 uL of Buffer RLT (Qiagen, Germantown, MD 20874) by Quintiles/Expression Analysis (Durham, NC) using a custom isolation procedure. Total RNA from each plate well was transferred to a preamplification plate. Fluidigm's 96.96 Dynamic ArrayTM (Fluidigm, Amsterdam, the Netherlands) technology was used for gene expression analyses by quantitative reverse transcription polymerase chain reaction (qRT-PCR, performed by Quintiles/Expression Analysis, Durham, NC)89. […]

[10] = read-out: solute carrier (SLC22A6), SLC22A6 (gene 9356); experiment: LTEA_HepaRG_SLC22A6: Life Technologies and Expression Analysis (LTEA) Assay for solute carrier (SLC22A6) using HepaRG (AID 2283653; active = hit-call score of the fitted dose curve at least 0.9, where 1 is the maximum; inactive = score below 0.9); conditions: mRNA level, 48 h; actives raise or lower the signal
Protocol: as §1, with “plate.LTEA_HepaRG_SLC22A6” for “plate.LTEA_HepaRG_KLK3”, “NR mediated transport.Data” for “Cellular remodeling.Data”, “LTEA_HepaRG_SLC22A6” for “LTEA_HepaRG_KLK3”, “LTEA_HepaRG_SLC22A6,” for “LTEA_HepaRG_KLK3,”, “transporter” for “protease”, “organic anion transporter.” for “Cellular remodeling.”
as §2, with “NC)89. Standard TaqManTM Assays (Applied Biosystems/ThermoFisher Scientific, Foster City, CA) were used to assess the expression of 93 genes selected based on their selectivity and sensitivity to important hepatic receptors known to be modulated by environmental chemicals; importance in human hepatocyte functionality; and hepatotoxicity.” for “NC)89.”

| SMILES | outcome [1] | outcome [2] | outcome [3] | outcome [4] | outcome [5] | outcome [6] | outcome [7] | outcome [8] | outcome [9] | outcome [10] | AC50 [7] |
| --- | --- | --- | --- | --- | --- | --- | --- | --- | --- | --- | --- |
| Oc1ccc2c(c1)OC[C@@H](N1CCC(O)(c3ccc(F)cc3)CC1)[C@H]2O | inactive | inactive | inactive | inactive | inactive | inactive | inactive |  |  |  |  |
| O=C(O)Cc1ccccc1Nc1c(Cl)cccc1Cl | inactive | inactive | inactive | inactive | inactive | inactive | inactive | inactive |  |  |  |
| CC(=O)OC/C=C(\C)CCC=C(C)C | inactive | inactive | inactive | inactive | inactive | inactive |  |  | inactive | inactive |  |
| C[Si]1(C)O[Si](C)(C)O[Si](C)(C)O[Si](C)(C)O1 | inactive | inactive | inactive | inactive |  | inactive | inactive | inactive |  |  |  |
| CCCCc1ccc2c(n1)[C@@H](c1ccc(OC)cc1C[C@H](C)C(=O)O)[C@H](C(=O)O)[C@H]2c1ccc2c(c1)OCO2 | inactive | inactive | inactive | inactive | inactive | inactive | inactive | inactive |  |  |  |
| CCOC(=O)CCC(=O)OCC | inactive | inactive | inactive | inactive | inactive | inactive | inactive |  |  |  |  |
| CCCCCCCCCCC | inactive | inactive | inactive | inactive | inactive | inactive | inactive | inactive | inactive | inactive |  |
| CC(=O)OCCOCCOCCOC(C)=O | inactive | inactive | inactive | inactive | inactive | inactive | inactive |  |  |  |  |
| COCCOCCOC | inactive | inactive | inactive | inactive | inactive | inactive | inactive |  |  |  |  |
| O=c1[nH]cc(F)c(=O)[nH]1 | inactive | inactive | inactive | inactive |  | inactive | inactive | inactive |  |  |  |
| C=CCc1ccc(O)c(OC)c1 | inactive | inactive | inactive | inactive | inactive | inactive | inactive |  |  |  |  |
| CCCCCCC(=O)OCC | inactive | inactive | inactive |  | inactive | inactive | inactive | inactive |  |  |  |
| CCc1c(C(=O)NN2CCCCC2)nn(-c2ccc(Cl)cc2Cl)c1-c1ccc(Br)cc1 | inactive | inactive |  | inactive | inactive | inactive |  | inactive |  |  |  |
| COc1ccc(S(=O)(=O)N2C(=O)[C@@](c3ccccc3OC)(N3C[C@H](O)C[C@H]3C(=O)N(C)C)c3cc(Cl)ccc32)c(OC)c1 | inactive | inactive | inactive | inactive | inactive |  | inactive |  |  |  |  |
| CN1CCN(Cc2cc(-c3ccc4[nH]c(=O)oc4c3)co2)[C@@H](c2ccc(F)cc2)C1 | inactive | inactive | inactive | inactive | inactive | inactive |  |  |  |  | 16.2 µM (active) |
| COc1cc(-c2nc(NC(=O)c3cc4cc(C)cc(C)c4n3CC(=O)O)sc2CCC2CCCCC2)c(OC)cc1Cl | inactive | inactive | inactive | inactive | inactive | inactive | inactive |  |  |  |  |
| C1CCC(SSC2CCCCC2)CC1 | inactive | inactive | inactive | inactive |  |  | inactive |  | inactive | inactive |  |
| CCCCCCOCCO | inactive | inactive | inactive |  | inactive | inactive | inactive |  |  |  |  |
| CC1(C)CC(N=C=O)CC(C)(CN=C=O)C1 (configuration not stated) | inactive | inactive | inactive | inactive | inactive | inactive | inactive |  |  |  |  |
| CCCc1cc(=O)[nH]c(=S)[nH]1 | inactive | inactive | inactive | inactive |  | inactive | inactive |  |  |  |  |
